# An excerpt weighted towards active compounds, which were near 4.5% of everything screened.
# CSC inhib = blocks cancer stem cells; cancer stem cell-like cells viability, luminescence; inhibition, % at 7.5 µM; actives 1.1% (n = 300,000); AID 2717; in the data active means inhibition above about 75%; tested in HMLE shEcad cells
# Beta apoptosis = blocks beta cell apoptosis; protection from apoptosis, % (no concentration beside the values); actives 0.8% (n = 300,000); INS-1E cytokine-induced death, ATP luminescence, 48 h; percent of positive-control rescue, neutral wells zero;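 active means Every replicate reaches about 75%, or at least half do and their mean reaches it too, limit read from the data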;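 further: 0% = cytokine-treated negative control wells and 100% = positive control rescue; higher means more ATP so stronger rescue from cytokine killing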
# Mdm2-MdmX inh = human Mdm2/MdmX binding inhibition; O15151+Q00987; SaOS-2 split-luciferase Mdm2/MdmX complementation, luminescence; inhibition, % at 8 µM; actives 3% (n = 330,000); AID 485346;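 active means inhibition of at least 50% at 8 µM in the primary screen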
# Target sequence (O15151 whole entry, looked up): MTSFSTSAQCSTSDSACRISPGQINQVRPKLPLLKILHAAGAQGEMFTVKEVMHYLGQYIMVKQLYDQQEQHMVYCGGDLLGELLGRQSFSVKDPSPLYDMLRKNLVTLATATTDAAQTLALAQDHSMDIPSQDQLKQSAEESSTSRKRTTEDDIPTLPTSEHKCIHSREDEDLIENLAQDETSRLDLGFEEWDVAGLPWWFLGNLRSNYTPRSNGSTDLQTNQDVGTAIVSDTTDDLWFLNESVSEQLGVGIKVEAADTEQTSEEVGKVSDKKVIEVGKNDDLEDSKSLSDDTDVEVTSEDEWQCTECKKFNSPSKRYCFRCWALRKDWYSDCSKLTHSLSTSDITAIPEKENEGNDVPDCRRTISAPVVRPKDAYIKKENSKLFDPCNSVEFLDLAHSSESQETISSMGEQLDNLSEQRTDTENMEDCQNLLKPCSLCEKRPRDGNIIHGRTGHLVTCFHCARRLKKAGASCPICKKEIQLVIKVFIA
# Target sequence (Q00987 whole entry, looked up): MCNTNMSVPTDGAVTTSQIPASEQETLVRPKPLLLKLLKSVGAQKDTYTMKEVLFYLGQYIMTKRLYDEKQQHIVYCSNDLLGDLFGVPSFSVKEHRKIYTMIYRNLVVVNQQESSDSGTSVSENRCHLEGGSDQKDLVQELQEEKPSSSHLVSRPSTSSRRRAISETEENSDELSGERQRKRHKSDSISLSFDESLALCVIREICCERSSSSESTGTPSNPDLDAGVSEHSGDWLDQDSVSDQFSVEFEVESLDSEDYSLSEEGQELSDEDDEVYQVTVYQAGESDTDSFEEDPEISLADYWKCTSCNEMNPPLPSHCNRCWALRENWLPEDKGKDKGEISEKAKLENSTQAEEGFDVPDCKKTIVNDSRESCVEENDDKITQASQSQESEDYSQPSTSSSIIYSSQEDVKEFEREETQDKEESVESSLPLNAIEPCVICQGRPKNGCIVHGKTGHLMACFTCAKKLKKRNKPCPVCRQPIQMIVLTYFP
# Jurkat NFkB inh = lowers PMA/ionomycin-induced NF-kB signal in Jurkat cells | AID 435003 | PMA/ionomycin-induced NF-kB luciferase reporter, luminescence | inhibition, % at 4 µM | actives 0.53% (n = 330,000); in the data active means inhibition above about 50%
# Gli-Sufu antag = Gli-Sufu pathway antagonism; Sufu-KO-LIGHT fibroblasts, Gli luciferase reporter luminescence; actives 0.74% (n = 340,000); inhibition, % at 5 µM; AID 588413;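 active means inhibition above about 55%, limit read from the data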;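 further: 0% = DMSO-treated cells and 100% = wells with medium but no cells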
# 697 NFkB inh = inhibitors of the PMA/ionomycin-induced NF-kB reporter in 697 B cells | AID 435022 | 697 B-cell NF-kB luciferase reporter, 16 h | actives 0.33% (n = 330,000) | inhibition, % at 4 µM; in the data active means inhibition above about 35%
# Gli-Sufu confirm = Gli-SUFU antagonism confirmation, single concentration | shares compounds with Gli-Sufu antag | Sufu-KO-LIGHT cells, Gli luciferase reporter, luminescence | inhibition, % at 5 µM | actives 40% (n = 2,500) | AID 602428;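 active means mean inhibition at 5 µM reaching about 45%, limit read from the data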;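 further: plate controls were DMSO-treated cells for no effect and wells lacking cells for full effect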
# SufuKO cytotox = cytotoxicity counter-screen for Gli-SUFU antagonists. Sufu-KO-LIGHT cells cytotoxicity, ATP luminescence. AID 651994. actives 32% (n = 2,500). cytotoxicity, % at 5 µM. shares compounds with Gli-Sufu antag;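 active means mean cytotoxicity at 5 µM above about 25%, limit read from the data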;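 further: cells exposed to compound overnight for roughly 16 to 18 hours; plate controls were DMSO wells with cells for no effect and medium without cells for full effect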
# Wnt3a cs = inhibits Wnt3a reporter, counter-screen for Gli-SUFU antagonists. actives 20% (n = 2,500). Wnt-LIGHT cells, Wnt3a-driven luciferase reporter, luminescence. inhibition, % at 6.25 µM. shares compounds with Gli-Sufu antag;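 active means mean inhibition above about 25%, limit read from the data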
# Active calls of the source: *; / = no result shown.
SMILES,CSC inhib,Beta apoptosis,Mdm2-MdmX inh,Jurkat NFkB inh,Gli-Sufu antag,697 NFkB inh,Gli-Sufu confirm,SufuKO cytotox,Wnt3a cs
Cc1ccc(C)c(S(=O)(=O)/N=C2\C=C(NS(=O)(=O)c3ccccc3)C(=O)c3ccccc32)c1,/,1,22,1,-9,1,/,/,/
CSc1nc2[nH]c3c(c2c2nncn12)CC(C)(C)OC3,-13,-3,-11,-6,98*,15,27,5,-15
Cc1nc2cc(N3CCN(C)CC3)c(NC(=O)Cc3ccccc3)cc2c(=O)n1Cc1ccccc1,0,-3,-9,6,54,-25,49*,10,-14
Cc1cc(C(=O)CSc2nnnn2C)c(C)n1CCc1ccc(F)cc1,-5,-3,20,-12,1,5,/,/,/
Cc1nn(-c2ccccc2)c(N2CCCC2)c1/C=N/NC(=O)c1cc2ccccc2cc1O,44,4,36,-3,2,0,/,/,/
O=C(Cn1nc(-c2ccccc2)c2ccccc2c1=O)Nc1ccc(O)cc1,12,-4,-16,-3,1,12,/,/,/
Cc1ccc(-c2nn(C)c(=O)c3ccccc23)cc1S(=O)(=O)N1CCOCC1,25,3,16,13,51,14,22,20,16
COc1ccc(NC(=O)CC2C(=O)NCCN2C(=O)c2ccc(N(C)C)cc2)cc1 (stereo not given),-12,-1,13,-3,2,19,/,/,/
CN(C)c1ccc(N=Nc2ccc3ncccc3c2)cc1,/,/,/,/,-127,/,/,/,/
Cc1cc(C=O)sc1[B-](F)(F)F,/,/,/,/,-7,/,/,/,/
C[C@H](NC(=O)c1nc[nH]c1C(=O)N1CCN(c2ccccc2)CC1)C(=O)OCc1ccccc1,3,3,-10,5,-8,-13,/,/,/
CCc1nnc(NS(=O)(=O)c2ccc(NC(=O)CCC(=O)OC)cc2)s1,-7,-11,-12,-27,0,-16,/,/,/
COc1ccccc1NC(=O)Cn1cc(C(=O)c2ccco2)c2ccccc21,-11,87*,-6,-5,56*,11,69*,38*,31*
CCCCOc1ccc(C(=O)NNC(=O)C2C3C=CC(C3)C2C(=O)O)cc1 (stereo not given),/,-1,7,-1,13,-7,/,/,/
O=C(CSc1nnc(NC(=O)c2ccc(F)cc2F)s1)NC1CC1,11,6,11,-2,-40,-1,/,/,/
COc1ccc(S(=O)(=O)N2CCOCC2)cc1NS(=O)(=O)c1ccc(F)c(F)c1,-4,-2,-2,-1,-6,11,/,/,/
O=C(O)c1ccccc1N/N=C/c1cc(Br)cc(Br)c1O,40,8,-24,-92,-100,-179,/,/,/
CC1CCC(NC(=O)c2cccc(S(=O)(=O)N3CCN(c4ccccc4)CC3)c2)CC1 (stereo not given),/,7,23,13,50,-2,47*,25,-30
O=C(NCc1ccccc1)c1c[nH]c2ccccc2c1=O,7,-3,19,3,-6,10,/,/,/
COc1ccc(N2CCn3c2nc2c3c(=O)n(CCCc3ccccc3)c(=O)n2C)c(OC)c1,0,55,30,49,51,-32,55*,35*,5
COc1ccc(C(=O)c2sc(Nc3ccccc3)nc2N)cc1,/,/,39,16,32,-74,/,/,/
NC(=O)C1CCN(c2oc(/C=C/c3ccccc3)nc2S(=O)(=O)c2ccccc2)CC1,-14,-7,-9,-2,15,-45,/,/,/
CC(C)(C)OC(=O)N1CCC(c2cc(-c3cccs3)n[nH]2)CC1,7,-10,-4,0,57*,-13,42,9,-66
